Assay results published in ChEMBL document CHEMBL3988442, “University of Dundee, Small-Polar-MMV Screening Library” (2021).

Target: T1, Aspartate--tRNA(Asp/Asn) ligase (Mycobacterium tuberculosis (strain ATCC 25618 / H37Rv)) (UniProt P9WFW3)
T1 sequence (whole entry): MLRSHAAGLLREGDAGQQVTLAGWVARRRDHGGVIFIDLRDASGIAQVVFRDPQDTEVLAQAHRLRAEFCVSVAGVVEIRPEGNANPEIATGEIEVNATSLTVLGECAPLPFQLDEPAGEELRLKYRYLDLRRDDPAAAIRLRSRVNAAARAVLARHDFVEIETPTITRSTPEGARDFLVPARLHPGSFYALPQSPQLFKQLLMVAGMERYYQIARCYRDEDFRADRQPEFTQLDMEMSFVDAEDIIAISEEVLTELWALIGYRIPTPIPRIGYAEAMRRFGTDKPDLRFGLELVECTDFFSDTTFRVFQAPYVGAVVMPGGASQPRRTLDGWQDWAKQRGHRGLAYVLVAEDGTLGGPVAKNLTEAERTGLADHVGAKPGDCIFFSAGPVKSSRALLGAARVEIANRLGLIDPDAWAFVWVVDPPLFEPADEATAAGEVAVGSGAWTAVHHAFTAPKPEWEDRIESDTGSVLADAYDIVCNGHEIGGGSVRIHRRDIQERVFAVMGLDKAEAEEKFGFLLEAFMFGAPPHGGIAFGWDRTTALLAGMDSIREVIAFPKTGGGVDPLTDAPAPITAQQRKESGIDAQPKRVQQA
Assay: Assay for Asp RNA synthetase-1 from Mycobacterium tuberculosis
Format: functional
Design: scale not given: in the data most compounds retested in dose-response had high values
Settings: 30 µM

Row | SMILES | Percent Effect
1 | CC(C)(C)n1cc(C(=O)N2CCCN(Cc3cccs3)CC2)cn1 | -0.0333%
2 | Cc1occc1C(=O)N1CCCC2(CCN(CCN3CCCC3)C2=O)C1 (stereo not given) | 1.84%
3 | CC(C)C(C(=O)N1CCCN(Cc2cnn(C)c2)CC1)n1cncn1 (stereo not given) | -1.93%
4 | CN1CCN(C(=O)c2ccc(=O)n(C)c2)Cc2ccccc21 | -5.51%
5 | CCC(C)(NCC(=O)N(c1ccccc1)C(C)C)c1nc(C)cs1 (stereo not given) | 1.2%
6 | CN(C)c1ccccc1C(=O)N1C[C@@H](CN2CCCCC2)[C@@H](CO)C1 | -5.26%
7 | c1ccc(Cc2noc(CNC3CCc4ncnn4C3)n2)cc1 (stereo not given) | -0.932%
8 | O=C(c1cnco1)N1CCCC(Cc2cccc3ncccc23)C1 (stereo not given) | 3.23%
9 | Cc1ccc(N(C)C2CCN(C(=O)CCc3ccco3)CC2)nn1 | 2.42%
10 | CCn1cnnc1C1CCN(C(=O)c2ccccc2OC)CC1 | -4.13%
11 | O=C(c1ccc2c(c1)OCO2)N1CCN(c2cnccn2)CC1 | -4.12%
12 | CCCn1[nH]cc/c1=N\C(=O)CN1CCc2cnc(CC)nc2C1 | 5.8%
13 | CC(C)c1cc2c(O)nc(CSCC(=O)O)nc2s1 | -0.29%
14 | COc1ccc(NC(=O)CCc2c(C)nc3cc(O)nn3c2C)cn1 | -0.607%
15 | COCCC(=O)N1CCC2(COCc3cnc(-c4ccccc4)nc32)C1 (stereo not given) | -4.87%
16 | CC(C)c1ccsc1C(=O)N1CCCN(Cc2cscn2)CC1 | 6.6%
17 | CN(C)c1ncc(CN2CCC(c3nnsc3S(C)(=O)=O)CC2)cn1 | -3.26%
18 | Clc1ccccc1C1(c2ccnc(-c3ccncc3)n2)CCNCC1 | 0.832%
19 | CCOC(=O)NC(CNC(=O)c1ccccn1)CC(C)C (stereo not given) | -2.16%
20 | CC(C)CNC(=O)c1ccc2nnc(C3CCN(S(C)(=O)=O)C3)n2c1 (stereo not given) | 3.22%
